The list is not random: actives were taken first. Their share in the collection is about 3.5%.
TEAD-YAP block = TEAD-YAP interaction inhibition; inhibition, % at 9.12 µM; HEK-TIYL cells, TEAD-Gal4/YAP UAS-luciferase luminescence; AID 1259422; actives 1.4% (n = 640,000); in the data active means inhibition above about 32%;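 further: 0% = median of test compound wells and 100% = reference inhibitor wells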
GPR151 ag = activators of human GPR151 | Q8TDV0 | PathHunter beta-arrestin GPR151 cells, luminescence | activation, % at 11.2 µM | actives 1% (n = 650,000); in the data active means activation above about 4.9%;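 further: 0% = median of compound wells and 100% = cells with positive control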
FBW7 act = human FBW7 E3 ligase activation, primary screen; normalized activity (activation), % at 26.1 µM; Q969H0; AID 1259310; AlphaScreen FBW7–phospho-cyclin E peptide binding, activator screen; actives 0.13% (n = 650,000); in the data active means normalized activity above about 1.9%;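 further: purified mutant Fbw7 with reduced substrate affinity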
MITF inh = blocks human microphthalmia-associated transcription factor; AlphaScreen MITF homodimerization, bead proximity signal; inhibition, % at 2.6 µM; O75030; actives 0.91% (n = 650,000); in the data active means inhibition above about 50%;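 further: 0% = vehicle wells with protein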
Target sequence (O75030 whole entry, looked up): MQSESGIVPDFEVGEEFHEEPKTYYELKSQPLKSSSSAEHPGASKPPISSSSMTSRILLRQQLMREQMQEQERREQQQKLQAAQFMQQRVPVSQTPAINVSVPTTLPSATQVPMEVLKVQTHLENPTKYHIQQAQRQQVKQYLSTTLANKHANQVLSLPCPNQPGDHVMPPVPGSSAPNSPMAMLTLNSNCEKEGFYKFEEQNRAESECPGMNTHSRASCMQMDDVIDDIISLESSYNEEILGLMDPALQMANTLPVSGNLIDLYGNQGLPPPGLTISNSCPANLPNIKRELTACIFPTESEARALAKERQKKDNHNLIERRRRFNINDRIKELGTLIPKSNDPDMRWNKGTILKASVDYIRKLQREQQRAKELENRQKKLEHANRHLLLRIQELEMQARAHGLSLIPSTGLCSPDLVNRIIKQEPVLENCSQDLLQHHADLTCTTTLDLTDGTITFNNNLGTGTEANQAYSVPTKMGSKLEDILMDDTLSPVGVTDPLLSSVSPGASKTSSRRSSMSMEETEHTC
An asterisk follows results filed as active; . = no result given.

SMILES | TEAD-YAP block | GPR151 ag | FBW7 act | MITF inh
Cn1nccc1C(=O)Nc1ccc(OC(=O)c2ccnn2C)cc1 | 34* | 2 | 0 | -5
O=C1CCCN1CCCNc1ccnc(N2CCOCC2)n1 | 1 | -1 | 0 | -9
Cc1nc(C)c(C(=O)N(c2ccccc2)C(C(=O)NC2CCCC2)c2ccncc2)s1 (configuration not stated) | -6 | 0 | 0 | 14
CCOc1ccccc1OCC(=O)N/N=C(/C)c1ccc(Cl)cc1 | 69* | 0 | 0 | 9
c1ccc(CC2CCN(c3nc(-c4ccccc4)cs3)CC2)cc1 | 3 | 0 | 0 | -4
c1ccc(Nc2nc(Nc3cnccn3)nc3c2ncn3-c2ccsc2)cc1 | -37 | 0 | 0 | -11
C/C(CC(=O)Nc1ccc(Br)cc1)=N\NC(=O)C(=O)Nc1ccccc1C | 0 | 1 | 0 | -21
O=C(COc1ccccc1)N/N=C\c1ccc(O)cc1 | 7 | -1 | 2.1* | 14
COc1cccc(NC(=O)c2oc3ccc4c(c3c2C)C(=O)CC(C)(C)O4)c1 | 92* | -11 | 0 | 6
Cc1cccc(NC(=O)c2cc3ccccc3oc2=O)c1 | -38 | -2 | 0 | 14
O=C(Cn1cnc2c(cnn2-c2cccc(Cl)c2)c1=O)Nc1ccccc1F | 4 | 0 | 0 | -8
CCCNC(=O)C(=O)NC(C)c1ccccc1 (configuration not stated) | 1 | 0 | 0 | 20
Cc1ccc(CNn2c(-c3ccc(Br)cc3)nc3ccccc3c2=O)o1 | -7 | 0 | 1 | 7
CCC(Sc1nc2ccccc2c(=O)n1NC(=O)c1ccc(OC)cc1)C(=O)NCc1cccnc1 (configuration not stated) | 79* | 1 | 0 | -5
COc1ccc(C2=Nn3c(nnc3-c3ccc(OC)cc3)SC2)cc1 | 49* | 1 | 0 | 0
O=C(N/N=C/c1ccc(O)c(O)c1O)c1cccs1 | -44 | -3 | -1 | 54*
O=C(COC(=O)c1ccc([N+](=O)[O-])o1)Nc1cccc(C(F)(F)F)c1 | 4 | 0 | 0 | -1
CCCCC[C@H](O)/C=C/[C@H]1C(=O)C[C@H](O)[C@@H]1C/C=C\CCCC(=O)O | . | 1 | . | 13
CCOc1ccccc1OCC(=O)N/N=C1\CCCC(=O)C1 | 48* | 1 | 0 | -5
O=C(Nc1ccn(Cc2ccc(F)cc2)n1)c1cnccn1 | -23 | 2 | 0 | 38
CCC(=O)N1CCc2cc(-c3nc(NC(C)=O)sc3C)ccc21 | 80* | 1 | 0 | 7
c1csc(-c2cn3ccc4ccccc4c3n2)c1 | -31 | -6 | 2.5* | 4
COc1ccc(Nc2ccnc3c(-c4ccc(N)cc4)cnn23)cn1 | 37* | 0 | 0 | 17
Nc1nc(Nc2ccc3ncccc3c2)nc2c1ncn2-c1ccsc1 | 6 | 0 | 38* | -14
O=C(O)C1Nc2c(C(=O)N3CCCC3)cccc2C2C=CCC12 (configuration not stated) | 10 | 0 | -1 | 80*
SMILES | TEAD-YAP block | GPR151 ag | FBW7 act | MITF inh
CCSc1nnc2c(n1)OC(/C=C/c1ccc([N+](=O)[O-])o1)Nc1ccccc1-2 (configuration not stated) | 22 | 1 | 0 | 2
CC(Oc1ccc(/C=c2/sc3nc4ccccc4n3c2=O)cc1)C(=O)O (configuration not stated) | -3 | -1 | 0 | 16
COc1ccc(CCNc2cc(C)nc(NC3CCN(Cc4ccccc4)CC3)n2)cc1 | 18 | 0 | 0 | 4
CCc1ccc(Nc2nc(-c3sc(C)nc3C)cs2)cc1 | 47* | -2 | 0 | 12
CC(C)(C)OC(=O)N/N=C/c1cccc(O)c1 | 84* | -4 | 0 | 3
c1ccc(-c2cnc3c(Nc4ccc5[nH]ccc5c4)nccn23)cc1 | 0 | -2 | 0 | -5
COc1ccc(Nc2cc(-c3cncc(-c4ccccc4)c3)nc(C)n2)cc1 | 50* | 0 | 0 | -1
COc1ccc(-c2ccc(C(=O)NCc3ccco3)c(N(C)C)n2)cc1 | -5 | -1 | 0 | -11
O=C(Cc1ccc(Br)cc1)Nc1ccncc1 | 50* | 2 | 0 | -5
COc1cccc(N2C(=O)NC(=O)/C(=C/c3c(OC)ccc4ccccc34)C2=O)c1 | 3 | -1 | 0 | -11
COc1cccc2cc(C(=O)NCC(c3ccco3)N3CCN(c4ccc(F)cc4)CC3)c(=O)oc12 (configuration not stated) | -6 | 2 | 0 | 1
CCOc1cc(/C=C2\C(=O)N(c3cccc(C(=O)O)c3)N=C2C)cc(Cl)c1OC | -2 | -1 | -1 | 61*
COc1ccc(CCNc2cc(N3CCCC3)ccc2[N+](=O)[O-])cc1OC | -5 | -1 | 0 | 3
CCn1c(C)nc2cc(C(=O)N/N=C/c3ccc(O)c(O)c3O)ccc21 | -2 | -2 | -1 | 75*
CC1Cc2ccccc2N1S(=O)(=O)c1ccc2c(c1)n(C)c(=O)c(=O)n2C (configuration not stated) | 5 | 1 | 0 | 0
CCC(C)OC(=O)C1=C(C)NC2=C(C(=O)CC(c3ccc(Cl)cc3)C2)C1c1cccc(Cl)c1 (configuration not stated) | 6 | 1 | 1.9* | 11
Cc1cnc(CNc2cc(-c3ccccc3F)nc(-c3ccccn3)n2)nc1 | 33* | 2 | -1 | 24
CCOCCOC(=O)c1[nH]c2c(c1C)C(=O)CC(c1ccc(OC)c(OC)c1)C2 (configuration not stated) | 21 | 0 | 0 | 9
O=C(Cn1ncc2c(=O)oc3ccccc3c21)N1CCN(c2cccc(Cl)c2)CC1 | 41* | -1 | 1 | 12
O=C(Nc1cccnc1)c1ccc2c(c1)C(=O)N(C1CCCCC1)C2=O | -6 | -1 | 0 | -4
CCOc1cc2oc(=O)cc(CC)c2cc1Cl | 5 | 0 | 0 | 3
CC(=O)c1cccc(NC(=O)COc2ccccc2C(=O)NC(C)c2ccccc2)c1 (configuration not stated) | 9 | 2 | 0 | -8
c1cnc(Nc2nc(NCc3nc4ccccc4[nH]3)c3ncn(-c4ccsc4)c3n2)nc1 | 69* | -1 | 50* | -18
CN(Cc1ccccc1)C(=O)c1cc(COc2cccc3cnccc23)on1 | 33* | -3 | 0 | 12
Cc1ccc(-n2nc3ccc(N)cc3n2)c(C)c1 | 40* | 0 | 0 | 9
SMILES | TEAD-YAP block | GPR151 ag | FBW7 act | MITF inh
COc1ccc(CN2CCN(Cc3ccc4nonc4c3)CC2CCO)c(C)c1C (configuration not stated) | 6 | 1 | 0 | -6
N#Cc1ccsc1NC(=O)Cc1c(F)cccc1Cl | 3 | 0 | 0 | 11
CCOc1ccccc1C1NC(=O)NC(C)=C1C(=O)OCc1ccc2c(c1)OCO2 (configuration not stated) | 7 | -1 | 0 | 19
CSCC[C@H](NC(C)=O)C(=O)N1CCCC(c2[nH]ncc2-c2ccccc2C)C1 (some centres not stated) | 1 | -1 | 1 | 18
Cc1cccc(-n2c(CNC(=O)c3ccc(S(=O)(=O)N4CCCCC4)cc3)nnc2SCC(=O)Nc2nccs2)c1 | 3 | 1 | 0 | -9
N#Cc1ccccc1NC(=O)CSc1ccc([N+](=O)[O-])cn1 | 11 | -1 | 0 | 23
O=S(=O)(NCCc1csc2nc(-c3ccccc3)nn12)c1ccc(F)cc1 | 10 | 1 | 0 | 10
